# According to PubChem BioAssay (NCATS):
# Records with an inconclusive call do not appear. The source made the active and inactive calls. Calls follow the shape of the dose curve; as a rule, active = well fitted cell-killing curve with a large enough effect; inconclusive = small, poorly fitted or top-dose-only effect, or effect the other way; inactive = no such curve, though single readings can be large or run the other way. Starred links: 1 amine or outer side, 2 acyl side, 3 side chain; linkers in the order of their positions; H or OH if unused. Positions of bridges follow the written chain, without caps; N, C: chain ends. Non-standard residues stand in square brackets, D forms with d. Residues, ends and D or L forms follow the SMILES beside them. Chains are numbered I, II in the order given. ξ: configuration not given here. *: point of attachment. Actinocin(9to1) = Cc1c2oc3c(C)ccc(C(=O)[*:1])c3nc-2c(C(=O)[*:2])c(N)c1=O; Octanoyl(6-Me) = CCC(C)CCCCC(=O)*; ξThr(3R) = C[C@@H](O)C(N)C(=O)O; NMeV = CN[CH](C(=O)O)C(C)C; dDab = NCC[C@@H](N)C(=O)O; Dab = NCC[C@H](N)C(=O)O; Nva = CCC[C@H](N)C(=O)O; Cbz = O=C(OCc1ccccc1)*; Sar = CNCC(=O)O
# Assay: Quantitative High-Throughput drug screen in 47 multiple myeloma cell lines against the NCATS MIPE library collection: VP6_DJ cell viability assay (AID 1919867); also: nearly all actives have a fitted effect of over 40% in size
# Conditions: ATP luminescence, 48 h; series mostly up to 45.8 µM
# Source text: PI: Beverly A. Mock Ph.D.
# Laboratory of Cancer Biology and Genetics,
# Center for Cancer Research, National Cancer Institute,
# National Institute of Health, Bethesda, Maryland
# Drug resistance and disease progression are common in multiple myeloma (MM) patients, underscoring the need for new therapeutic combinations. […] We hypothesized that effective combinations would reduce MYC expression and enhance p16 activity. […] These preclinical data identify potentially useful drug combinations for evaluation in drug-resistant MM and reveal potential mechanisms of combined drug sensitivity.
# Described herein is the primary MIPE qHTS used to cherrypick compounds. Validated compounds were then further tested for potential synergistic activiy.
# [1] Peat TJ, Gaikwad SM, Dubois W, Gyabaah-Kessie N, Zhang S, Gorjifard S, Phyo Z, Andres M, Hughitt VK, Simpson RM, Miller MA, Girvin AT, Taylor A, Williams D, D'Antonio N, Zhang Y, Rajagopalan A, Flietner E, Wilson K, Zhang X, Shinn P, Klumpp-Thomas C, McKnight C, Itkin Z, Chen L, Kazandijian D, Zhang J, Michalowski AM, Simmons JK, Keats J, Thomas CJ, Mock BA. Drug combinations identified by high-throughput screening promote cell cycle transition and upregulate Smad pathways in myeloma. Cancer Lett. 2023 Aug 1;568:216284. doi: 10.1016/j.canlet.2023.216284. Epub 2023 Jun 24. PMID: 37356470; PMCID: PMC10408729.
# SEQUENCE No. (e.g., 1, 2, 3, etc.); […] (e.g., Cells, Incubation, Reagent, etc.); VALUE and DESCRIPTION.
# 1; Cells; 5 uL; white, solid bottom 1536-well Greiner assay plate.
# 2; Compounds; 23 nL; Kalypsis pin tool (Wako USA) equipped with a 1536-well pin head to transfer to the assay plates.
# 3; Incubation; 48 hours; 37C incubation.
# 4; Reagent;5uL; CellTiter Glo (Promega).
# 5; Detector; 425V; Luminescence; Viewlux PerkinElmer.
# NOTES (numbers refer to Sequence numbers above)
# 1. The cell-based screening methods employed in this study were like those previously published. Briefly, the corresponding myeloma cell lines were screened in 1,536-well plates with 500 cells, 5-uL per well for inhibition of cell viability (assessed by measuring ATP levels with CellTiterGlo).
# 2. NCATS MIPE 4.0 library of approved and investigational drugs were added using the Kalypsis pin tool. Wells treated with DMSO only for 100% viability and media only for 0% viability were used as controls.
# 3. The assay plates were covered and incubated for 48 hours in a 37C, 5% CO2 incubator with controlled humidity.
# 4. After 48 hours, CellTilter-GloTM luminescent substrate mix (Promega) reagent was added to the assay plate and plates we incubated for 5 min at room temperature.
# 5. Signal was measured as median relative luminescence units on a ViewLux (PerkinElmer) multiplate reader.
# [1] Heske CM, Davis MI, Baumgart JT, Wilson K, Gormally MV, Chen L, Zhang X, Ceribelli M, Duveau DY, Guha R, Ferrer M, Arnaldez FI, Ji J, Tran HL, Zhang Y, Mendoza A, Helman LJ, Thomas CJ. Matrix Screen Identifies Synergistic Combination of PARP Inhibitors and Nicotinamide Phosphoribosyltransferase (NAMPT) Inhibitors in Ewing Sarcoma. Clin Cancer Res. 2017 Dec 1;23(23):7301-7311. doi: 10.1158/1078-0432.CCR-17-1121. Epub 2017 Sep 12. PMID: 28899971; PMCID: PMC6636827.
# Potency is read from the fitted curve at half-maximal effect.
row,SMILES,Potency
1,CC(C)Oc1ccc(C(=O)N[C@H](CNC(=O)CN(C)C)Cc2ccc(-c3cn4cccc([C@H](C)O)c4n3)cc2)cc1Cl,5.26 µM (active)
2,COc1cc(O)c2c(c1)C1OC1C[C@H](O)[C@H](O)C(=O)C=CC[C@H](C)OC2=O (stereo not given in full),1.66 µM (active)
3,O=c1[nH]c(=O)n([C@H]2C[C@@H](O)[C@@H](CO)O2)cc1F,18.7 µM (active)
4,CN(C)c1ccc(C(=O)NCCCCCCC(=O)NO)cc1,0.148 µM (active)
5,Oc1cc(-c2nc(-c3ccccc3)[nH]c2-c2ccncc2)ccc1Cl,3.72 µM (active)
6,CC(=O)NC(CS)C(=O)O (stereo not given),inactive
7,O=C(O)C(=O)Nc1cccc(C2=NN=N[N]2)c1,inactive
8,C=CC(=O)Nc1cccc(Nc2nc(NC3CCC(N(C)C)CC3)nc3c2ncn3C(C)C)c1 (stereo not given),0.235 µM (active)
9,Cc1ccc2nc(NCCN)c3ncc(C)n3c2c1,5.26 µM (active)
10,CCN(CC)CCCCNc1ncc2c(n1)N(C)C(=O)N(c1c(Cl)c(OC)cc(OC)c1Cl)C2,18.7 µM (active)
11,Nc1nc(=O)n([C@H]2CSC(CO)O2)cc1F (stereo not given in full),inactive
12,NC(=O)Nc1sc(-c2ccc(F)cc2)cc1C(N)=O,1.32 µM (active)
13,O=C(NC1CC1)c1cccc(-c2ccc3c(NC(=O)C4CC4)n[nH]c3c2)c1,9.35 µM (active)
14,COC(=O)[C@@H]1[C@H]2C[C@@H]3c4[nH]c5ccccc5c4CCN3C[C@@H]2CC[C@@H]1O,inactive
15,CN[C@H](CC(C)C)C(=O)N[C@H]1C(=O)N[C@@H](CC(N)=O)C(=O)N[C@@H]2C(=O)N[C@H]3C(=O)N[C@H](C(=O)N[C@H](C(=O)O)c4cc(O)cc(O)c4-c4cc3ccc4O)[C@H](O)c3ccc(c(Cl)c3)Oc3cc2cc(c3O[C@@H]2O[C@H](CO)[C@@H](O)[C@H](O)[C@@H]2O[C@H]2C[C@](C)(N)[C@H](O)[C@H](C)O2)Oc2ccc(cc2Cl)[C@H]1O,13.2 µM (active)
16,O=C(CN1C(=O)C2(CCCC2)NC[C@H]1c1cc(F)cc(F)c1)Nc1ccc2c(c1)C[C@@]1(C2)C(=O)Nc2ncccc21,inactive
17,CCCCCCCCCCCCCCCC(=O)OC[C@@H](NC(=O)C(Cl)Cl)[C@H](O)c1ccc([N+](=O)[O-])cc1,inactive
18,Cc1cnc(Nc2ccc(N3CCN(C)CC3)cc2)nc1Nc1cccc(S(=O)(=O)NC(C)(C)C)c1,0.469 µM (active)
19,CCC[C@@H](C=O)NC(=O)[C@H](CC(C)C)NC(=O)[C@H](CC(C)C)NC(=O)OCc1ccccc1 (Cbz-Leu-Leu-[Nva]-aldehyde),0.235 µM (active)
20,CC[C@H]1OC(=O)[C@H](C)[C@@H](O[C@H]2C[C@@](C)(OC)[C@@H](O)[C@H](C)O2)[C@H](C)[C@@H](O[C@@H]2O[C@H](C)C[C@H](N(C)C)[C@@H]2O)[C@](C)(OC)C[C@@H](C)C(=O)[C@H](C)[C@@H](O)[C@]1(C)O,inactive

row,SMILES,Potency
1,Cc1cnn(C)c1C(=O)Nc1cc(Nc2ccc3c(C=Cc4ccccn4)n[nH]c3c2)ccc1F,10.5 µM (active)
2,CCOC(=O)[C@@H](N)Cc1ccc(-c2cc(O[C@H](c3ccc(Cl)cc3-n3ccc(C)n3)C(F)(F)F)nc(N)n2)cc1,26.4 µM (active)
3,CC1=C(C(=O)Nc2cc3cn[nH]c3cc2F)C(c2ccc(Cl)cc2F)N=C(c2ccnc(Cl)c2)N1 (stereo not given),18.7 µM (active)
4,CC[C@@]1([C@@H]2O[C@@H]([C@H]3O[C@@](O)(CO)[C@H](C)C[C@H]3C)C[C@H]2C)CC[C@H]([C@]2(C)CC[C@]3(C[C@H](O)[C@@H](C)[C@@H]([C@@H](C)[C@@H](OC)[C@H](C)C(=O)O)O3)O2)O1,0.512 µM (active)
5,"Cc1c2oc3c(C)ccc(C(=O)NC4C(=O)NC(C(C)C)C(=O)N5CCCC5C(=O)N(C)CC(=O)N(C)C(C(C)C)C(=O)OC4C)c3nc-2c(C(=O)NC2C(=O)NC(C(C)C)C(=O)N3CCCC3C(=O)N(C)CC(=O)N(C)C(C(C)C)C(=O)OC2C)c(N)c1=O (stereo not given) (I: TVP[Sar][NMeV] / II: TVP[Sar][NMeV]; ester I:1-I:C, II:1-II:C; linker I:N-II:N via Actinocin(9to1); configuration not given here)",inactive
6,COc1ccc(CCC(=O)c2c(O)cc(O[C@@H]3O[C@H](CO)[C@@H](O)[C@H](O)[C@@H]3O[C@@H]3O[C@@H](C)[C@H](O)[C@@H](O)[C@@H]3O)cc2O)cc1O,9.35 µM (active)
7,CC(=CC(=O)Nc1ccccc1C(=O)O)c1ccc2ccccc2c1,18.7 µM (active)
8,COc1cc(C[C@@H](CO)[C@H](CO)Cc2ccc(O)c(OC)c2)ccc1O,0.372 µM (active)
9,O=c1c(O)c(-c2ccc(O)c(O)c2)oc2cc(O)ccc12,14.8 µM (active)
10,COC(=O)C=CC(=O)OC,2.64 µM (active)
11,COc1cc2ncnc(Nc3cccc(Br)c3)c2cc1OC,0.743 µM (active)
12,COc1cc2c(Nc3ccc(Cl)c(Cl)c3F)ncnc2cc1OCC1C[C@@H]2CN(C)C[C@H]2C1,2.64 µM (active)
13,CC1(C)O[C@@H]2C[C@H]3[C@@H]4CCC5=CC(=O)C=C[C@]5(C)[C@@H]4[C@@H](O)C[C@]3(C)[C@]2(C(=O)CO)O1,18.7 µM (active)
14,C[C@@H](NCc1cc2ccccc2[nH]1)c1cccc2ccccc12,inactive
15,CN[C@H]1[C@@H](O)[C@@H]2O[C@@H]3O[C@H](C)CC(=O)[C@]3(O)O[C@@H]2[C@@H](NC)[C@H]1O,1.87 µM (active)
16,CCC(C)CCCCC(=O)N[C@@H](CCN)C(=O)NC(C(=O)N[C@H](CCN)C(=O)N[C@@H]1CCNC(=O)C([C@@H](C)O)NC(=O)[C@@H](CCN)NC(=O)[C@@H](CCN)NC(=O)[C@@H](CC(C)C)NC(=O)[C@H](Cc2ccccc2)NC(=O)[C@H](CCN)NC1=O)[C@@H](C)O (stereo partly drawn) ({Octanoyl(6-Me)}-[Dab][ξThr(3R)][dDab][dDab][Dab]F[dL][dDab][dDab][ξThr(3R)]; lactam 4-C),inactive
17,N#CC(=C(O)c1ccc(Cl)cc1Cl)c1nc2cc(Cl)ccc2c(=O)[nH]1,16.6 µM (active)
18,C[C@H](NCc1ccc(OCc2cccc(F)c2)cc1)C(N)=O,2.35 µM (active)
19,CC(=O)ON=C1C(c2c(O)[nH]c3cc(Br)ccc23)=Nc2ccccc21,2.64 µM (active)
20,Cc1cnc(Nc2ccc(CN3CCOCC3)cc2)nc1Nc1cccc(S(=O)(=O)NC(C)(C)C)c1,1.32 µM (active)
